The results in this text go back to PubChem BioAssay (Tox21).

“And” between values parts separate entries of the source, which are not always exact repeats. Equal values may be shown once. Records with an inconclusive call do not appear. Some compounds were tested as several samples or in several runs, with calls that do not always agree. The source made the active and inactive calls. Unless noted, calls come from the whole dose curve; as a rule, active = well fitted curve in the direction sought with a large enough effect in the repeat runs; inconclusive = weak or mixed curves; inactive = no such curve, though single readings can be large; an effect the other way counts as inactive or inconclusive.

Assay [1] addresses Luciferin 4-monooxygenase (Photinus pyralis) (UniProt P08659). The assay can be described thus: qHTS assay to identify small molecule inhibitors of firefly luciferase (AID 1224835). Note: nearly all actives have a fitted effect of over 25% in size. Note: potency is the fitted concentration of half-maximal effect. In short, it runs like this:
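Quantitative HTS format; KM concentrations of both substrates. Purified P. pyralis FLuc activity quantified from luminescence images.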
(Quantitative high-throughput screening tests each substance at several concentrations.)

Assay [2] can be described thus: qHTS assay to identify small molecule agonists of the constitutive androstane receptor (CAR) signaling pathway - cell viability counter screen (AID 1224836). Note: nearly all actives have a fitted effect of over 45% in size. Note: potency is the fitted concentration of half-maximal effect. The procedure, abridged: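 HepG2-CYP2B6-hCAR, 2500 cells/well, 4 h pre-incubation; cpd 15 conc + PK11195 0.75 uM final; 23 h, 37 C/5% CO2; CellTiter-Fluor, fluorescence.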
The nature of assay [3]: qHTS assay to identify small molecule antagonists of the constitutive androstane receptor (CAR) signaling pathway - cell viability counter screen (AID 1224837). Note: nearly all actives have a fitted effect of over 45% in size. Note: potency is the fitted concentration of half-maximal effect. In short, it runs like this:
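Using CellTiter-Fluor, viability is scored in HepG2 cells stably carrying hCAR and a 2.2kb CYP2B6 reporter after 23 hr compound exposure across 15 concentrations, with CITCO present at 50 nM.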

Assay [4] deals with Nuclear receptor subfamily 1 group I member 3 (Homo sapiens) (UniProt Q14994). The assay can be described thus: qHTS assay to identify small molecule antagonists of the constitutive androstane receptor (CAR) signaling pathway (AID 1224838).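 Note: HepG2 cells stably expressing hCAR with CYP2B6 luciferase reporter stimulated by CITCO; nearly all actives have a fitted effect of over 40% in size.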 Note: potency is the fitted concentration of half-maximal effect. In short, it runs like this: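 Reporter luminescence was quantified after 24 h exposure of hCAR/CYP2B6-2.2kb double-stable HepG2 cells to compounds at 15 concentrations in the presence of 50 nM CITCO final.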
Sequence of Nuclear receptor subfamily 1 group I member 3 (Homo sapiens) (Q14994 whole entry, looked up): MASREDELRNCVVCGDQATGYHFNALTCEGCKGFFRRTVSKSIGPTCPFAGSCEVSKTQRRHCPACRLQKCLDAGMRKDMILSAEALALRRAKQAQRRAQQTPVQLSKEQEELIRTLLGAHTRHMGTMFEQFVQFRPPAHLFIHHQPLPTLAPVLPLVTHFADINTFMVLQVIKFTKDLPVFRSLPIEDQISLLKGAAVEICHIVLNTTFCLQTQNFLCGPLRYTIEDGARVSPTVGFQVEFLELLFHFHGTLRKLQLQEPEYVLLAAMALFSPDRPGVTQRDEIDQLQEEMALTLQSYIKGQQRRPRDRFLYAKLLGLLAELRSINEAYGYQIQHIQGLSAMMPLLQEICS

The target is the same in assay [5]. As to the kind of experiment: qHTS assay to identify small molecule agonists of the constitutive androstane receptor (CAR) signaling pathway (AID 1224839).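 For activation: HepG2 cells stably carrying human CAR and a CYP2B6 luciferase reporter.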 Note: nearly all actives have a fitted effect of over 15% in size. Note: potency is the fitted concentration of half-maximal effect. The procedure, abridged: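 HepG2-CYP2B6-hCAR cells, 2500/well, 4 h pre-incubation; compounds 15 conc.; PK11195 0.75 uM final; 24 h, 37 C/5% CO2; ONE-Glo luciferase read.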
Assay [6] in a line: qHTS assay to identify small molecule antagonists of the estrogen related receptor signaling pathway with the pleiotropic PPARgamma coactivator (PGC) from Tox21 10K library - cell viability counter screen (AID 1224840; active = well fitted cell-killing curve with a large enough effect in the repeat runs, not every such curve was filed as active; note: nearly all actives have a fitted effect of over 40% in size; note: potency is the fitted concentration of half-maximal effect). The procedure, abridged: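 Here the PGC/ERR cells serve as a cytotoxicity control: they are exposed to compounds for 17.5 hours at 37 C, and live-cell signal is quantified using CellTiter-Fluor fluorescence.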

The nature of assay [7]: qHTS assay to identify small molecule antagonists of the estrogen related receptor signaling pathway with the pleiotropic PPARgamma coactivator (PGC) from Tox21 10K library (AID 1224841; call rule not given here; note: actives are mostly falling curves and most rising ones were filed inactive; nearly all actives have a fitted effect of over 50% in size; note: potency is the fitted concentration of half-maximal effect). The procedure, abridged: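 Each well held 2,000 PGC/ERR cells, pre-incubated six hours (37 C, 5% CO2). Test substances in DMSO were added by pin tool and left for 18 h at 37 C before luciferase detection by One-Glo.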

Assay [8] can be described thus: qHTS assay to identify small molecule agonists of the estrogen related receptor signaling pathway with the pleiotropic PPARgamma coactivator (PGC) from Tox21 10K library (AID 1224842). Note: nearly all actives have a fitted effect of over 15% in size. The procedure, abridged: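 PGC/ERR reporter cells (NTP line) were seeded 2,000 per well, rested 6 h at 37 C/5% CO2, then pin-dosed with compounds in DMSO for 18 h at 37 C; luciferase read by One-Glo luminescence after 30 min at room temperature.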

Assay [9] has as its target Thyrotropin receptor (Homo sapiens) (UniProt P16473). The assay can be described thus: qHTS assay to identify small molecule agonists of the thyroid stimulating hormone receptor (TSHR) signaling pathway (AID 1224843; calls by dose curve; note: nearly all actives have a fitted effect of over 45% in size). The procedure, abridged:
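TSHR-expressing HEK293 cells (800 per well) were exposed to compounds for 30 min at room temperature. cAMP was then detected by HTRF competition with cAMP-d2 and anti-cAMP cryptate, read after 1 h at room temperature. Fifteen concentrations, triplicate.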

A short description of assay [10]: qHTS assay to identify small molecule agonists of the hypoxia (HIF-1) signaling pathway - cell viability counter screen (AID 1224844; calls by dose curve; note: nearly all actives have a fitted effect of over 50% in size). The procedure, abridged:
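Multiplexed with the HRE beta-lactamase assay, this viability read used CellTiter-Glo luminescence (30 min, RT) on HRE-bla ME-180 cells treated 17 hrs with compounds in 0.5% dialyzed FBS medium.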

Assay [11] can be described thus: qHTS assay to identify small molecule agonists of H2AX (AID 1224845; active = well fitted activation curve with a large enough effect in the signal ratio in the repeat runs, not every such curve was filed as active; the % refers to the signal ratio). In short, it runs like this: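 Wild-type CHO-K1 cells plated overnight, then exposed 3 hr at 37C to compounds at 15 concentrations (0.76% DMSO). Lysed, then HTRF anti-pH2AX(S139)-cryptate/anti-H2AX-d2 detection after 24 hr at room temperature; emissions 665 and 620 nm.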
Assay [12] can be described thus: qHTS assay to identify small molecule agonists of the hypoxia (HIF-1) signaling pathway (AID 1224846; active = well fitted activation curve with a large enough effect in the signal ratio in the repeat runs, not every such curve was filed as active; the % refers to the signal ratio). In short, it runs like this:
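Hypoxia-pathway activation was scored as increased beta-lactamase from an HRE-controlled reporter in ME-180 cells; plated at 2,000 cells per well with 0.5% dialyzed FBS, they were exposed 17 hrs to compounds and then given CCF4-AM.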

Assay [13] can be described thus: qHTS assay to identify small molecule agonists of H2AX - cell viability counter screen (AID 1224847; calls by dose curve; note: top concentration of the series differs between compounds; nearly all actives have a fitted effect of over 30% in size). In short, it runs like this: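 Cells plated first: CHO-K1, 1000 per well in 10% FBS medium, incubated overnight at 37C. Then 15-point compound titration added (final DMSO 0.76%) for 3 hr. Finally CellTiter-Glo added and luminescence read.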
Assay [14] in a line: qHTS assay to identify small molecule antagonists of the estrogen related receptor (ERR) signaling pathway from Tox21 library (AID 1224848). Note: nearly all actives have a fitted effect of over 50% in size. Note: potency is the fitted concentration of half-maximal effect. In short, it runs like this: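 Cells: ERR line, 2,000/well; 6 h preincubation 37 C/5% CO2. Cpd in DMSO via pin tool; 18 h, 37 C. ONE-Glo, 30 min RT, luminescence.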
Assay [15] is described as follows: qHTS assay to identify small molecule agonists of the estrogen related receptor (ERR) signaling pathway from Tox21 library (AID 1224849; calls by dose curve; note: nearly all actives have a fitted effect of over 15% in size). Particulars: ERR reporter cell line, ONE-Glo luciferase, 18 h. In short, it runs like this:
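Six hours post-seeding at 37 C/5% CO2, ERR cells receive DMSO-solubilised compounds; after 18 h at 37 C, ONE-Glo reagent is applied and luminescence recorded.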

The nature of assay [16]: qHTS RealTime-Glo MT Cell Viability Assay in HepG2 cells - 24 hour (AID 1224867). Note: nearly all actives have a fitted effect of over 50% in size. The procedure, abridged:
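qHTS, HepG2, 600 cells/well, RealTime-Glo (NanoLuc + prosubstrate) added with cells; 5 h preincubation; DMSO compound addition; 37 C; luminescence at 0/8/16/24/32/40 h.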

The nature of assay [17]: qHTS RealTime-Glo MT Cell Viability Assay in HEK293 cells - 32 hour (AID 1224868). Note: nearly all actives have a fitted effect of over 50% in size. Note: potency is the fitted concentration of half-maximal effect. In short, it runs like this: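 Assay medium contained NanoLuc luciferase plus cell-permeant prosubstrate, added with HEK293 cells at 600 cells/well. After 5 h at 37 C/5% CO2 compounds were added; plates stayed at 37 C for 40 h with serial luminescence reads.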
A short description of assay [18]: A CellTox Green Cytotoxicity Assay to monitor cytotoxicity in HEK293 cells - 0 hour (AID 1224869). Note: nearly all actives have a fitted effect of over 50% in size. The procedure, abridged: (§1)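 Seeding of HEK293 cells together with cytotoxicity dye preceded a 5 h incubation at 37 C/5% CO2. Test compounds in DMSO were then added and fluorescence monitored across 40 h.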
Assay [19] can be described thus: qHTS RealTime-Glo MT Cell Viability Assay in HepG2 cells - 40 hour (AID 1224870). Note: nearly all actives have a fitted effect of over 50% in size. The procedure, abridged: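 HepG2 cells mixed with RealTime-Glo MT reagents (NanoLuc plus cell-permeant prosubstrate) were seeded at 600 cells/well, incubated 5 h at 37 C/5% CO2, then pinned with compounds in DMSO; nonlytic luminescence tracked viability during 40 h treatment.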
The nature of assay [20]: A CellTox Green Cytotoxicity Assay to monitor cytotoxicity in HEK293 cells - 40 hour (AID 1224871). Note: nearly all actives have a fitted effect of over 45% in size. Note: potency is the fitted concentration of half-maximal effect. In short, it runs like this: as §1
% is set by controls: 0 for no effect and ±100 for the full control effect.

Sequence of Thyrotropin receptor (Homo sapiens) (P16473 whole entry, looked up): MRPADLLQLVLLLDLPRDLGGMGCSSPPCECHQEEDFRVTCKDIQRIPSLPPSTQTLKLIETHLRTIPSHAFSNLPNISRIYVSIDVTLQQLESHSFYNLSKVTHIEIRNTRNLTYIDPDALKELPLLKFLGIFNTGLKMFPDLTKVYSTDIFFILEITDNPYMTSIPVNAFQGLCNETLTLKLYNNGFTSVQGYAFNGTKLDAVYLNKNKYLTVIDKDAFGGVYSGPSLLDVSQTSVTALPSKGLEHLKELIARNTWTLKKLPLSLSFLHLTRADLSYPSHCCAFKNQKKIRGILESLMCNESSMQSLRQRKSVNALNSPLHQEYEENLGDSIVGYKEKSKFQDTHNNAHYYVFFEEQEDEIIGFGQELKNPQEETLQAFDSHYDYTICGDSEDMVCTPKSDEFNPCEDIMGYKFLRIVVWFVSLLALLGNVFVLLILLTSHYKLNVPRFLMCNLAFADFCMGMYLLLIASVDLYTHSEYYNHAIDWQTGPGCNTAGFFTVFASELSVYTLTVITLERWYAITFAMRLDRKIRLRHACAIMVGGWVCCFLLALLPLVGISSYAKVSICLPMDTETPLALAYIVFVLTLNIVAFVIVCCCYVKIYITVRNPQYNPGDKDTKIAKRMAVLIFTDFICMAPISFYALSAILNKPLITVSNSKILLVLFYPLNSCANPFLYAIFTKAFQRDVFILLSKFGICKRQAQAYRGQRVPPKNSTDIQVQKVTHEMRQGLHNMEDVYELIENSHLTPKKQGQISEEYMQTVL
Sequence of Luciferin 4-monooxygenase (Photinus pyralis) (P08659 whole entry, looked up): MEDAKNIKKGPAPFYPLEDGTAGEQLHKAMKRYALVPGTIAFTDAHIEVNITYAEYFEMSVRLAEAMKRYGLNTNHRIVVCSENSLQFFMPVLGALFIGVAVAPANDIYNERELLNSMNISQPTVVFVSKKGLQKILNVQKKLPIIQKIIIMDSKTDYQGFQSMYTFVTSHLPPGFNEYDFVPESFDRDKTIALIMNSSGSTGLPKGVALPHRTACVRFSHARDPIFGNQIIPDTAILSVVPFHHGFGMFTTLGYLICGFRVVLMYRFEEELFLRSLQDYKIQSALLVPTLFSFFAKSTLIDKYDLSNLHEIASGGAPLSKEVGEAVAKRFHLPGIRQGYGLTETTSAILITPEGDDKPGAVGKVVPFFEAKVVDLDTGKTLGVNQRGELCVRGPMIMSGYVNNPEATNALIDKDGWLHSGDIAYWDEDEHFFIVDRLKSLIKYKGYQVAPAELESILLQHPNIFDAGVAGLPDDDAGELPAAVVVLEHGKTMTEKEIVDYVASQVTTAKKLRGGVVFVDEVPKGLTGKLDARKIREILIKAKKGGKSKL

Consider `C=CCOC(=O)C(=C)C`, for which the Potency entry in assay [1], in assay [2], in assay [3], in [4], in [5] and in assay [6] was “inactive” throughout. For the same compound, the Potency entry in [7], in assay [8], in assay [9], in assay [10], in assay [11] and in [13] was “inactive” throughout. Further, the Potency entry in [14], in assay [16], in assay [17], in assay [18], in [19] and in assay [20] was “inactive” in each case. For the same compound, the call in assay [12] was inactive. Besides, in assay [15] (at 92.4 µM (top of the series)), the activity change, positive = activation was -1.6% (inactive) and 1.74% (inactive).
Regarding `CC(=O)Oc1c(C)c(C)c2c(c1C)CC[C@@](C)(CCC[C@H](C)CCC[C@H](C)CCCC(C)C)O2`, the Potency result in [1], in assay [2], in assay [3], in assay [4], in assay [5] and in [6] was “inactive” in each case. The Potency entry in assay [7], in [8], in assay [9], in assay [10], in assay [11] and in assay [13] was “inactive” throughout. In addition, the Potency result in assay [14], in assay [16], in assay [17], in [18] and in assay [20] was “inactive” in each case. Further, the result in assay [12] was inactive. In addition, the figures for the activity change, positive = activation in [15] (at 42.5 µM (top of the series)) and in [15] (at 92.4 µM (top of the series)) were 0% (inactive) and 5.86% (inactive), respectively.
As for `O=[Se](O)O`, the Potency entry in [1], in assay [5], in assay [9], in assay [10], in assay [11] and in [13] was “inactive” each time. The Potency result in [18] was “inactive”. Besides, the Potency in assay [2] is 43.3 µM (active); in assay [3], 48.6 µM (active); in assay [4], 61.2 µM (active) and 3.3 µM (active); in assay [6], 30.7 µM (active); in assay [17] it was 19.5 µM (active); in assay [20] it was 30.9 µM (active). For the same compound, the viability change, negative = cytotoxic in [6] was -29.3% [at 19 µM] (inactive). The compound was classed as inactive in assay [12]. In [16], the activity change, negative = cytotoxicity was -0.447% [at 15.8 µM] (inactive). Besides, the cytotoxicity increase in assay [20] is -7.57% [at 15.8 µM] (inactive).
For `COc1ccc2nc(N)sc2c1`, the Potency in assay [1] is 35.6 µM (active) and 31.7 µM (active); in assay [5] it was 54.5 µM (active) and 27.3 µM (active); in assay [17], “inactive and 2.19 µM (active)”. Also, the Potency entry in assay [2], in assay [3], in assay [4], in assay [6], in assay [9] and in assay [10] was “inactive” in each case. The Potency result in assay [11], in assay [13], in assay [16], in assay [18], in assay [19] and in assay [20] was “inactive” each time. Also, the result in assay [12] was inactive.
As to `CC/C=C\C/C=C\C/C=C\CCCCCCCC(=O)O`, the Potency entry in assay [1], in assay [2], in [3], in assay [4], in assay [5] and in assay [6] was “inactive” each time. Further, the Potency result in assay [9], in assay [10], in assay [11], in assay [16], in [17] and in assay [18] was “inactive” each time. The Potency entry in assay [19] and in [20] was “inactive” throughout. In addition, in assay [12], the result was inactive.
Turning to `COC(=O)C(C)Oc1ccc(Oc2ncc(C(F)(F)F)cc2Cl)cc1` (configuration not stated), the Potency result in [1], in assay [2], in assay [3], in assay [4], in assay [5] and in [6] was “inactive” each time. The Potency entry in assay [8], in [9], in assay [10], in [11], in assay [13] and in assay [16] was “inactive” throughout. The Potency entry in assay [17], in [18], in [19] and in [20] was “inactive” each time. In addition, the Potency in assay [7] is 78 µM (active); in assay [14], 39.1 µM (active). Moreover, in assay [12], the outcome was inactive. Besides, the activity change, positive = activation in assay [15] (at 92.4 µM (top of the series)) is -47.3% (inactive) and -26.9% (inactive).
For the compound `C[N+](C)(C)CCO`, the Potency result in assay [1], in assay [2], in assay [3], in assay [4], in assay [5] and in assay [6] was “inactive” in each case. Besides, the Potency result in [9], in assay [10], in assay [11], in assay [16], in assay [17] and in [18] was “inactive” throughout. The Potency entry in assay [19] and in [20] was “inactive” in each case.
